The text below walks through data of PubChem BioAssay (Tox21).

Assay [1] in a line: qHTS assay to test for compound auto fluorescence at 535 nm (green) in HEK293 cells (AID 720680). (In general: Quantitative high-throughput screening tests each substance at several concentrations.)
A short description of assay [2]: qHTS assay to test for compound auto fluorescence at 460 nm (blue) in HEK293 cell free culture (AID 720681). Summed up:
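Compounds were added to cell-free DMEM with 10% FBS and fluorescence read directly. The blue channel used 405 nm excitation and 460 nm emission, with triamterene as the reference fluorophore.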

Assay [3] can be described thus: qHTS assay to test for compound auto fluorescence at 535 nm (green) in HEK293 cell free culture (AID 720682). Summed up:
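Each library compound, or DMSO control, is added by pintool to medium alone, comprising DMEM and 10% FBS. Emission at 535 nm following 485 nm excitation is quantified against fluorescein.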

A short description of assay [4]: qHTS assay to test for compound auto fluorescence at 590 nm (red) in HEK293 cell free culture (AID 720683). Summed up: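 Cell-free wells of DMEM with 10% FBS received compound, and intrinsic fluorescence was read at excitation/emission 540/590 nm. Values expressed as equivalence to Rose Bengal sodium.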
Assay [5] is described as follows: qHTS assay to test for compound auto fluorescence at 590 nm (red) in HepG2 cell free culture (AID 720684). Summed up: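 Auto fluorescence equivalency versus Rose Bengal sodium, red channel Ex/Em 540/590 nm; compounds in cell-free MEM/10% FBS; DMSO vehicle control.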
Assay [6] in a line: qHTS assay to test for compound auto fluorescence at 460 nm (blue) in HepG2 cell free culture (AID 720685). Summed up: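 Cell-free plates of MEM plus 10% FBS received 23 nL compound or DMSO vehicle; blue-channel (405/460 nm) intensity scored against triamterene as reference fluorophore.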
Assay [7] is described as follows: qHTS assay to test for compound auto fluorescence at 535 nm (green) in HepG2 cell free culture (AID 720686).
A short description of assay [8]: qHTS assay to test for compound auto fluorescence at 460 nm (blue) in HepG2 cells (AID 720687). The essentials: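 HepG2 cells in MEM with 10% FBS, attached overnight at 37 C, were exposed to compound or DMSO for 1 hr at 37 C, 5% CO2. Blue fluorescence was read at 405/460 nm, with triamterene as reference fluorophore.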
For assay [9], the target named is Glucocorticoid receptor (Homo sapiens) (UniProt P04150). As to the kind of experiment: qHTS assay to identify small molecule agonists of the glucocorticoid receptor (GR) signaling pathway (AID 720691; active = well fitted activation curve with a large enough effect in the signal ratio in the repeat runs, not every such curve was filed as active; the % refers to the signal ratio). The essentials:
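A HeLa cervical cancer line expressing GR and a glucocorticoid response element-driven beta-lactamase gene is treated with compounds for 18 h; LiveBLAzer B/G FRET substrate is then applied and fluorescence read.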

Assay [10] can be described thus: qHTS assay to identify small molecule antagonists of the glucocorticoid receptor (GR) signaling pathway - cell viability counter screen (AID 720693). Note: nearly all actives have a fitted effect of over 55% in size.
Assay [11] in a line: qHTS assay for identifying genotoxic compounds that show differential cytotoxicity against isogenic chicken DT40 cell lines with known DNA damage response pathways - Rev3 mutant cell line (AID 743014). Note: nearly all actives have a fitted effect of over 55% in size. Note: potency is the fitted concentration of half-maximal effect.
Assay [12] is described as follows: qHTS assay for identifying genotoxic compounds that show differential cytotoxicity against isogenic chicken DT40 cell lines with known DNA damage response pathways - Rad54/Ku70 mutant cell line (AID 743015). Note: nearly all actives have a fitted effect of over 60% in size. Note: potency is the fitted concentration of half-maximal effect.
The nature of assay [13]: qHTS assay to identify small molecule antagonists of the androgen receptor (AR) signaling pathway - cell viability counter screen (AID 743033; note: nearly all actives have a fitted effect of over 45% in size; note: potency is the fitted concentration of half-maximal effect).
Assay [14] is described as follows: qHTS assay to identify small molecule antagonists of the androgen receptor (AR) signaling pathway using the MDA cell line - cell viability counter screen (AID 743041; note: nearly all actives have a fitted effect of over 45% in size). The essentials: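 Compound exposure lasted 16 h at 37C in MDA-kb2 AR-luc cells stimulated with R1881. Protease-based CellTiter-Fluor reagent was applied for the final 30 min and fluorescence measured.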

Assay [15] has as its target Androgen receptor (Homo sapiens) (UniProt P10275). In words: qHTS assay to identify small molecule agonists of the androgen receptor (AR) signaling pathway using the MDA cell line (AID 743040; note: nearly all actives have a fitted effect of over 20% in size). The essentials: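 Testing was done with the MDA-kb2 AR-luc line, a human breast carcinoma stably transfected with MMTV-luciferase containing AR and GR response elements. Cells were exposed 16 h at 37C before ONE-Glo luminescence detection.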

The target of assay [16] is Glucocorticoid receptor (Homo sapiens) (UniProt P04150). As to the kind of experiment: qHTS assay to identify small molecule antagonists of the glucocorticoid receptor (GR) signaling pathway (AID 720692; active = well fitted inhibition curve with a large enough effect in the signal ratio in the repeat runs, not every such curve was filed as active; the % refers to the signal ratio; note: potency is the fitted concentration of half-maximal effect). The essentials:
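GRE-bla HeLa line, dex-stimulated (5 nM final). Compound exposure 18 h, 37 C. Beta-lactamase FRET read after 2 h RT substrate.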

Assay [17] is described as follows: qHTS assay for identifying genotoxic compounds that show differential cytotoxicity against isogenic chicken DT40 cell lines with known DNA damage response pathways - wild type cell line (AID 743012). Note: nearly all actives have a fitted effect of over 60% in size. Note: potency is the fitted concentration of half-maximal effect. Summed up: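 300 wt DT40 cells/well; cpd (DMSO) pintool-transferred after ~0.5 h at 37 C/5% CO2; 40 h incubation; CellTiter-Glo added, 30 min RT; luminescence read.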

Several values for one entry are separate records, joined by “and”; a condition that tells them apart may be missing. Equal entries are not always repeated. Values without a mark were called inactive. Inconclusive results are not listed. Activity calls are given as the source filed them. Unless noted, calls come from the whole dose curve; as a rule, active = well fitted curve in the direction sought with a large enough effect in the repeat runs; inconclusive = weak or mixed curves; inactive = no such curve, though single readings can be large; an effect the other way counts as inactive or inconclusive.
% is set by controls: 0 for no effect and ±100 for the full control effect.

Sequence of Glucocorticoid receptor (Homo sapiens) (P04150 whole entry, looked up): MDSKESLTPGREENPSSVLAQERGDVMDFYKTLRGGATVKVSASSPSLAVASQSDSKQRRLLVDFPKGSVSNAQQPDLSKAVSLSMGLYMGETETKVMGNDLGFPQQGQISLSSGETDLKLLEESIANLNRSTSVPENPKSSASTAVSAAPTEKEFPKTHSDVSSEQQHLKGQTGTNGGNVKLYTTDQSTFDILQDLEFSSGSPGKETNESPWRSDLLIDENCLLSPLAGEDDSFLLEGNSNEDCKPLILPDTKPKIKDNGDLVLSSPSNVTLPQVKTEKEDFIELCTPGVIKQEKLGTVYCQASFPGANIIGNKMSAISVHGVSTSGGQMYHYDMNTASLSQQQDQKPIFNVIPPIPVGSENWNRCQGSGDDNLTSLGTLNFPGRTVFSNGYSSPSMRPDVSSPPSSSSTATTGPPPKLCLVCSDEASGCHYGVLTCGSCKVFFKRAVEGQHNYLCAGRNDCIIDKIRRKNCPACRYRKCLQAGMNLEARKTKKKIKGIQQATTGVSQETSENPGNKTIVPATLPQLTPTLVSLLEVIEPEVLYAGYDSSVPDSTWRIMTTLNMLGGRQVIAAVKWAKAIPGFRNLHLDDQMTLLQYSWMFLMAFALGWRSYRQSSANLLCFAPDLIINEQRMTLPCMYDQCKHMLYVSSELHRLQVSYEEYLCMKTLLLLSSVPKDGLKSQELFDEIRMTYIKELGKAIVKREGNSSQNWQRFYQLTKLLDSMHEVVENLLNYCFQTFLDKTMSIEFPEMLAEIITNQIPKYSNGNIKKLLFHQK
Sequence of Androgen receptor (Homo sapiens) (P10275 whole entry, looked up): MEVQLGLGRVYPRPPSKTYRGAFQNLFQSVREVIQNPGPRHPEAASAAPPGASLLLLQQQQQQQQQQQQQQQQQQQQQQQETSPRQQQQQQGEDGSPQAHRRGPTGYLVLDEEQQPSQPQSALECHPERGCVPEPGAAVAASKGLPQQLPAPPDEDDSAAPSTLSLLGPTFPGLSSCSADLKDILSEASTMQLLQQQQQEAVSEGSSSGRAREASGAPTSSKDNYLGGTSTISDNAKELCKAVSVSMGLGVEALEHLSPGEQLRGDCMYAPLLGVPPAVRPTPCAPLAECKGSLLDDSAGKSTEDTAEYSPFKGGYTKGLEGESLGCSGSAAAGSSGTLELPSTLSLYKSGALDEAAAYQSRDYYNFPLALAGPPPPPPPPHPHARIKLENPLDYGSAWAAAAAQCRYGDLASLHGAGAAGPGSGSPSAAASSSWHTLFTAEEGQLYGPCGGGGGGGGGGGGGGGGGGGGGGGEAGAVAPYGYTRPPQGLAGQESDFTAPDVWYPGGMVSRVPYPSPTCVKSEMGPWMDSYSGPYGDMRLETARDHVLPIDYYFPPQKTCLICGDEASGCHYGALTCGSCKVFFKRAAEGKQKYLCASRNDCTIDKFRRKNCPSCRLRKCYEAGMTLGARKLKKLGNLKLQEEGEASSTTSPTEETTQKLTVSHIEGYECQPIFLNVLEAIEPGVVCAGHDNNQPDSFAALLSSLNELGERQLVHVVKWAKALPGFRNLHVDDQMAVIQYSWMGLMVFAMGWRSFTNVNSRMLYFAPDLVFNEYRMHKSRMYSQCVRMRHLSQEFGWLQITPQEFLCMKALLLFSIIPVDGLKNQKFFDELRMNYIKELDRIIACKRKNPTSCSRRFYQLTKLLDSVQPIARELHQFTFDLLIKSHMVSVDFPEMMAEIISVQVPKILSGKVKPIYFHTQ

Take `COC(=O)c1ccccc1S(=O)(=O)NC(=O)N(C)c1nc(C)nc(OC)n1`: the result in [1], in assay [2], in [3], in assay [4], in assay [5] and in [6] was inactive. Moreover, the result in assay [7], in [8] and in assay [9] was inactive. For the same molecule, the Potency entry in [10], in assay [11], in [12], in [13] and in [14] was “inactive” in each case.
For the molecule `CC(Oc1ccc(Oc2ncc(C(F)(F)F)cc2Cl)cc1)C(=O)O` (stereo unspecified), the molecule was called inactive in assay [1], in [2], in [3], in assay [4], in [5] and in assay [6]. Also, the call in assay [7], in [8] and in assay [9] was inactive. Also, the Potency in assay [11] was 68.6 µM (active); in assay [12] it was 61.1 µM (active). Further, in assay [15], the Potency entry was “inactive”.
Consider `CC1CCCCC1NC(=O)Nc1ccccc1` (stereo unspecified), for which the molecule was classed as inactive in assay [1], in [2], in assay [3], in assay [4], in assay [5] and in assay [6]. For the same molecule, the result in [7], in [8] and in assay [9] was inactive. Also, the Potency result in assay [10], in [13] and in assay [14] was “inactive” in each case.
For `CC(C)COP(=O)(OCC(C)C)OCC(C)C`, the molecule was called inactive in [1], in [2], in assay [3], in [4], in assay [5] and in [6]. The outcome in [7] and in assay [8] was inactive. The Potency result in [16], in assay [10], in [17], in assay [11], in [12] and in assay [13] was “inactive” each time. The Potency result in [14] was “inactive”.
On to `O=[N+]([O-])c1cccc2cccnc12`, for which the result in assay [1], in [2], in assay [3], in assay [4], in assay [5] and in assay [6] was inactive. Further, the molecule was classed as inactive in [7], in [8] and in assay [9]. Also, the Potency result in assay [10], in [13] and in [14] was “inactive” in each case.
`C[C@H]1CCC[C@H](O)CCCCCc2cc(O)cc(O)c2C(=O)O1`: the result in assay [1], in assay [2], in assay [3], in [4], in assay [5] and in [6] was inactive. The molecule was classed as inactive in assay [7] and in assay [8]. Moreover, the Potency in [16] was 21.3 µM (active) and 39.2 µM (active); in [17] it was 18.8 µM (active) and 61.6 µM (active); in assay [11], 26.6 µM (active) and 27.5 µM (active); in [12], 16.8 µM (active) and 43.6 µM (active). The Potency result in [10] and in [13] was “inactive” in each case.
As for `CC(C)CP(=S)(S)CC(C)C`, the result in assay [1], in assay [2], in assay [3], in assay [4], in assay [5] and in [6] was inactive. The result in assay [7] and in assay [8] was inactive. The Potency entry in assay [16], in assay [10] and in [14] was “inactive” throughout. Also, the Potency in assay [17] was 13.7 µM (active); in [11], 13.7 µM (active); in assay [12], 8.63 µM (active); in assay [13], 17.4 µM (active).
On to `O=C(Cc1ccccc1)OCc1ccccc1`, for which the molecule was classed as inactive in [1], in assay [2], in [3], in [4], in assay [5] and in [6]. Moreover, the molecule was called inactive in [7] and in assay [8]. The Potency entry in assay [16], in assay [10], in assay [17], in assay [11], in [12] and in [14] was “inactive” each time.
Turning to `OC(c1ccccc1)(c1ccccc1)C1CCNCC1`, in assay [1], the fluorescence, % of fluorescein was 0.0137% [at 18.6 µM]. Moreover, the fluorescence, % of fluorescent control in assay [2] was 0.0014% [at 18.6 µM]; in assay [4] it was 0.068% [at 18.6 µM]; in assay [6], -0.0381% [at 18.6 µM]; in assay [8], 0.186% [at 18.6 µM]. In addition, in assay [3], the activity change was 0.0163% [at 18.6 µM]. The fluorescence, % of Rose Bengal in [5] was -0.191% [at 18.6 µM]. Further, the fluorescence, % of fluorescein control in [7] was -0.0573% [at 18.6 µM]. For the same molecule, in assay [9], the result was inactive. Also, the Potency entry in [10], in assay [11], in [13] and in [14] was “inactive” throughout. Moreover, the Potency in [17] is 11.4 µM (active).
Turning to `CC(CCc1ccccc1)NC(C)C(O)c1ccc(O)cc1` (stereo unspecified), the result in assay [1], in [2], in assay [3], in [4], in assay [5] and in [6] was inactive. For the same molecule, the result in [7], in [8] and in assay [9] was inactive. The Potency result in assay [10], in assay [12] and in assay [14] was “inactive” each time.
Turning to `ClCCOCOCCCl`, the result in assay [1], in assay [2], in assay [3], in assay [4], in assay [5] and in [6] was inactive. Moreover, the call in assay [7] and in [8] was inactive. In addition, the Potency result in assay [16], in [10], in assay [17], in assay [11], in assay [12] and in assay [13] was “inactive” each time. Moreover, in assay [14], the Potency entry is “inactive”.
Take `CCS(=O)(=O)C(C)(C)S(=O)(=O)CC`: the call in assay [1], in assay [2], in assay [3], in assay [4], in assay [5] and in assay [6] was inactive. Moreover, the outcome in assay [7], in assay [8] and in assay [9] was inactive. Besides, the Potency result in [10], in assay [17], in assay [11], in [12] and in assay [14] was “inactive” throughout.
On to `OCCSCSCCO`, for which the molecule was classed as inactive in [1], in assay [2], in assay [3], in [4], in assay [5] and in assay [6]. Besides, the molecule was called inactive in assay [7] and in assay [8]. The Potency result in assay [10], in assay [17], in assay [11], in [12], in [13] and in [14] was “inactive” each time.
In the case of `CSc1ccc(C(=O)C(C)(C)N2CCOCC2)cc1`, the molecule was called inactive in assay [1], in assay [2], in [3], in assay [4], in assay [5] and in [6]. Besides, the result in assay [7] and in assay [8] was inactive. Also, the Potency result in [10], in [13] and in assay [14] was “inactive” each time. In addition, the results for the Potency in assay [17], in assay [11] and in assay [12] were 48.6 µM (active), 68.6 µM (active) and 48.6 µM (active), respectively.
